Screens deposited in PubChem BioAssay by The Scripps Research Institute Molecular Screening Center.
ssDAF12 agonist: S. stercoralis DAF-12 activation, primary screen; HEK293 ssDAF-12/GRIP1 lit1-tk-luc reporter, luminescence; % of 3 µM dafachronic acid response; activation, % at 6.8 µM; 370,000 tested, 1% active; AID 652126;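 active = activation above the mean over all tested compounds plus 3 SD, cut at about 0.9% in these data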;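 also: 0% = DMSO-only wells and 100% = 3 µM delta7-dafachronic acid wells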
DAX1 inh-1: NR0B1 (DAX1) inhibition | HEK293 Gal4-DAX1 luciferase reporter, luminescence | inhibition, % at 6.75 µM | 340,000 tested, 0.99% active | AID 504766;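 active = inhibition above the mean over all tested compounds plus 3 SD, cut at about 4.2% in these data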;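 also: 0% = DAX1-transfected cells with DMSO and 100% = empty-vector control cells with DMSO; inhibition shows as a rise in luminescence from relieved DAX1 repression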
DAX1 inh-2: blocks DAX1 repression of SF-1 activated StAR promoter; HEK293T StAR-luciferase reporter, SF-1/DAX-1 repression relief; inhibition, % at 6.8 µM; 370,000 tested, 1.1% active;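 active = inhibition above the mean over all tested compounds plus 3 SD, cut at about 3.6% in these data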;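 also: 0% = DAX-1 cells with DMSO and 100% = cells lacking DAX-1 with DMSO; higher inhibition means more luminescence from relief of DAX-1 repression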
hcDAF12 agonist: H. contortus DAF-12 activation, primary screen; activation, % at 6.8 µM; 370,000 tested, 1.4% active; HEK293 hcDAF-12 lit1-tk-luc reporter, luminescence; 0% DMSO, 100% Δ7-dafachronic acid; AID 652067;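 active = activation above the mean of all tested compounds plus 3 SD, cut at about 5.5% in these data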;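 also: 100% = response to 3 µM Δ7-dafachronic acid high control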
hgDAF-12 ag: hgDAF-12 agonism, primary luciferase screen; HEK293 GAL4-hgDAF12 UAS-luciferase reporter, agonist luminescence; normalized to butyrate control; activation, % at 6.8 µM; 370,000 tested, 1.8% active;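 active = activation above a cutoff set at the mean of all screened compounds plus 3 SD, cut at about 10% in these data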;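 also: 0% = DMSO wells and 100% = sodium butyrate wells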
LXRb hcDAF ctr: activates human LXR-beta, counter-screen for hcDAF-12 agonists; shares compounds with hcDAF12 agonist; HEK293 Gal4-LXR tk-luc reporter, luminescence, 24 h; normalized: DMSO 0%, positive control 100%; activation, % at 6.8 µM; 3,400 tested, under 10 active;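 active = mean percent activation of the reporter above a cutoff set as the average over tested compounds plus their standard deviation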
Target sequence (P55055 whole entry, looked up, the tested form may be a part): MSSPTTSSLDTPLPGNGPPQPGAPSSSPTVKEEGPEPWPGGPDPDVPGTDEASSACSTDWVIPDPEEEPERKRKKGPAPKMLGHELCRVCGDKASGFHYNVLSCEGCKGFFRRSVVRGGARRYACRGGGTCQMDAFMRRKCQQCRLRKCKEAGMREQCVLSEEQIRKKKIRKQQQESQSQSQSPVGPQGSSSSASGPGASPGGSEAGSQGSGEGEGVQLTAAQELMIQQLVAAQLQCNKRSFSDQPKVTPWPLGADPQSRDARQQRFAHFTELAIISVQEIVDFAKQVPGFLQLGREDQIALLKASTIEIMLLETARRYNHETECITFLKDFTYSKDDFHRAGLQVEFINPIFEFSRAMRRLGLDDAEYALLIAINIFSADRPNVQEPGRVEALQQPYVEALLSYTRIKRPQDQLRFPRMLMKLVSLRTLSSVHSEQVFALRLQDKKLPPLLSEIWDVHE
hcDAF12 ag: confirmation of H. contortus DAF-12 agonists; shares compounds with hcDAF12 agonist; HEK293 hcDAF-12 lit1-tk-luc reporter, luminescence; % of Δ7-dafachronic acid response; activation, % at 6.8 µM; 3,400 tested, 61% active; AID 743032;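 active = mean activation across triplicate tests above the threshold derived from the earlier primary screen, cut at about 5.5% in these data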;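 also: 0% = DMSO only wells and 100% = 3 µM Δ7-dafachronic acid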
Starred values were filed as active, the others as inactive; . = no result shown. Shown are actives, neighbours in structure and some others; about 4.1% of the full set was active somewhere.

SMILES	ssDAF12 agonist	DAX1 inh-1	DAX1 inh-2	hcDAF12 agonist	hgDAF-12 ag	LXRb hcDAF ctr	hcDAF12 ag
COc1cccc(-c2nnc(Nc3nc4c(F)cccc4s3)o2)c1	0	0	3	8.3*	9	0	6.8*
C(=C\c1ccco1)/c1nc2ccccc2[nH]1	0	-1	2	7.3*	9	1	9.4*
CCC(=O)NNc1nc2c(F)cccc2s1	0	4	0	7.0*	5	0	4
Fc1cccc(-c2csc(-c3ccno3)n2)c1	-2	0	-1	-1	2	.	.
O=C(NC1CCCCCC1)c1ccc(N2CCCC2=O)cc1	0	2	2	6.7*	11*	0	2
CC(=O)Nc1ccc(NC(=O)c2ccccc2Br)cc1	-1	.	0	-1	-2	.	.
O=C1C(C=NCc2ccco2)=C(O)c2ccccc21	1.4*	4.3*	3	13*	15*	1	12*
C[C@H]1[C@@H](OC(=O)NCc2ccc(Cl)c(Cl)c2)CC[C@@]23CCCN2C(=O)CCC[C@@H]13	-2	.	.	-3	-3	.	.
COc1cccc(CC(=O)N2CCC(n3nccc3NC(=O)C3CCOC3)CC2)c1 (stereo not drawn)	0	0	1	6.9*	4	0	5
COCCCNC(=O)C[C@H]1C[C@@]2(C(=O)OC)C(=C[C@H](C(C)C)O[C@@H]2C2CC2)N(Cc2cccc3ccccc23)C1=O	-2	.	-1	-1	-1	.	.
O=C(NCc1ccccc1)C(c1cc2ccccc2o1)n1c(=O)c(-c2cc3ccccc3[nH]2)nc2ccccc21 (stereo not drawn)	1.8*	.	3	9.2*	6	0	7.0*
CCOC(=O)N1CCN(C(=O)c2cc3c(=O)n4cccc(C)c4nc3s2)CC1	0	2	0	7.4*	2	0	3
COc1cccc(NC(=O)n2ncc3c(C)cccc32)c1	1.8*	0	3	13*	17*	2	14*
Cc1ccc(SC2=C(Sc3ccc(C)cc3)C(=O)c3ccccc3C2=O)cc1	1	3	2	9.7*	6	0	2
Cc1ccc(NC(=O)c2ccc(NCCN)c([N+](=O)[O-])c2)cc1	0	-1	1	7.1*	2	0	3
COc1ccc(C(=O)/C=C/Nc2cc(C)ccn2)cc1	0	-3	2	10*	14*	2	11*
COC(=O)C1=C(C)N(Cc2cccc(C(F)(F)F)c2)C(=NCc2ccc(OC)cc2)NC1c1ccccc1 (stereo not drawn)	-1	.	0	1	3	.	.
COc1ccc(CC(=O)Nc2ccc(NC(=O)c3ccccc3F)cc2)cc1	-2	0	0	9.8*	1	0	0
CSc1ccc(C2c3[nH]c4ccccc4c3CCN2C(=O)c2ccnn2C)cc1 (stereo not drawn)	2.0*	1	0	10*	7	1	8.3*
COc1ccc(-c2noc(-c3ccc4c(c3)OCO4)n2)cc1	-1	0	1	1	3	.	.
CCC1=[N+](CC(=O)c2ccc(C)cc2)CCn2cccc21	-1	0	1	2	1	.	.
O=C(CCC(=O)NCCCc1ccccc1)NCCCc1ccccc1	-1	1	0	7.7*	2	0	0
COC(=O)[C@]12C[C@H](CC(=O)NCC3CCCCC3)C(=O)N(Cc3ccco3)C1=C[C@H](C(C)C)O[C@@H]2C1CC1	-2	.	0	-1	-1	.	.
COc1ccc2[nH]c3c(C)c4ccncc4c(C)c3c2c1	2.0*	0	-2	7.3*	0	0	4
CCc1ccc(C(=O)Cn2ccsc2=N)cc1	2.1*	3	3	19*	20*	2	12*
SMILES	ssDAF12 agonist	DAX1 inh-1	DAX1 inh-2	hcDAF12 agonist	hgDAF-12 ag	LXRb hcDAF ctr	hcDAF12 ag
Cc1cccc(-c2cc3nc4c(c(N5CCC6(CC5)OCCO6)n3n2)CCCC4)c1	-1	-1	1	1	0	.	.
Cc1ccc(-c2nc(NCc3cccnc3)c3ccccc3n2)cc1	0	0	1	6.8*	0	0	4
C/C(=N\O)c1sc(-c2ccccc2)nc1C	1.1*	2	3.8*	12*	12*	1	7.2*
CC1(C)CC(=O)N(CC(=O)NCc2ccccc2)c2ccccc2S1(=O)=O	-2	0	0	14*	1	0	1
COc1ccc([C@H]2OC(=O)C[C@H]2C(=O)N2CCCCC2)cc1OC	-1	.	0	-4	2	.	.
CC(c1c[nH]c2ccccc12)c1cn(C)c2ccccc12 (stereo not drawn)	-1	.	-1	2	2	.	.
CC(=O)OC12CCCN(C1)/C(=C/c1ccc(Cl)cc1)C2 (stereo not drawn)	-2	.	0	-4	-2	.	.
CN(Cc1ccco1)C(=O)[C@@H](Cc1ccccc1)NC(=O)[C@H]1O[C@@H](n2ccc(=O)[nH]c2=O)[C@H](O)[C@@H]1O	-2	.	1	0	-2	.	.
COc1cccc(-n2c(Cc3cc(=O)[nH]c(=O)[nH]3)nnc2SCC(=O)N2CCCCC2)c1	0	1	-1	8.3*	-1	0	4
N/C(=N\N=C\c1ccc(O)cc1)c1nonc1N	0	3	4	7.9*	16*	1	5
CC(=O)OC12CCCN(C1)/C(=C/c1cccc(Cl)c1)C2 (stereo not drawn)	-1	.	0	-1	1	.	.
CC(=O)Nc1ccc(-c2cc(NC(C)=O)n(-c3ccccc3)n2)cc1	-1	0	-1	-1	2	.	.
O=c1[nH]c2ccccc2cc1-c1noc(-c2cccnc2)n1	-1	0	0	3	0	.	.
CCOC(=O)[C@]12CCCCC/C=C\1N(Cc1ccc(OC)cc1)C(=O)[C@H]2CC(=O)NCCC(C)C	0	.	1	0	-2	.	.
COc1cc2c(cc1NC(=O)Nc1ccc(C)cc1)oc1ccccc12	-1	-1	0	8.5*	7	0	1
CN/N=C(\Cc1nc2ccccc2[nH]1)c1ccc([N+](=O)[O-])cc1	-1	0	-1	7.0*	4	0	7.8*
Cc1cc(C)cc(C(=O)OCCN(C)C2CN(Cc3cn(Cc4cccc(F)c4)nn3)S(=O)(=O)C2)c1 (stereo not drawn)	-2	.	-1	-2	-2	.	.
CCOc1ccc(C(=O)N/N=C/c2ccc(SC)cc2)cc1	-1	0	0	-2	3	.	.
O=[N+]([O-])c1cccc(/C=C/c2ccc3cccc(O)c3n2)c1	-1	1	0	-1	3	.	.
